Experimental findings from the supplement of paper PMC7366291 are described below.

Counter-ions that a name gives are not always drawn. ± gives the standard deviation or the standard deviation of the averaged measurements.

Common to all, as to conditions: 25 µM; exposure: 24-48 hpf
Experiment [1] concerns Danio rerio Tg(wt1b:EGFP) embryo, pronephros. Briefly: glomerular separation, fold change vs DMSO control; higher = glomeruli further apart (abnormal). In a few lines:
(§1)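 Every feature is expressed as a fold change relative to the averaged DMSO-treated embryos of the same day. The exposure ran from 24 to 48 hpf at 28.5°C, with dechorionated Tg(wt1b:EGFP) zebrafish embryos in HEPES-buffered E3 containing 0.003% PTU, 0.5% DMSO and 25 μM compound. Dorsal pronephros images taken in agarose-filled 96-well plates were reduced to maximum projections, on which 16 reference points were set by hand in Fiji for a macro to compute distances and angles. Values more than 2 SD from the feature mean were not used.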

For experiment [2] the test system is unchanged. Briefly: glomerular width (mean of left and right), fold change vs DMSO control; higher = wider glomerulus. A digest of the protocol: as §1
Experiment [3] shares this test system. Briefly: fraction of imaged embryos annotated as normal kidney; higher = less nephrotoxic; extreme values may be limits of the assay. In a few lines: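 The read-out is the proportion of embryos in each treatment manually annotated as normal-kidney. Exposure ran from 24 to 48 hpf at 28.5°C in 12-well plates, using dechorionated Tg(wt1b:EGFP) zebrafish embryos in 5 mM HEPES-buffered E3 with 0.003% PTU, 0.5% DMSO and 25 μM compound. For imaging, larvae were anaesthetised with tricaine, positioned dorsally in agarose-filled 96-well plates and captured by widefield fluorescence (470 nm, 10 z-slices), with scoring done on maximum projections.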

Experiment [4] has the same test system. The experiment is described as follows: pronephric angle neck segment to proximal convoluted tubule (mean of left and right), fold change vs DMSO control; higher = larger pronephric angle. In a few lines: as §1

As to `Clc1ccccc1CN1CCc2sccc2C1` [Ticlopidine hydrochloride], in experiment [1], the glomerular separation is 1.13 ± 0.49. In experiment [2], this compound gave a glomerular width of 1.09 ± 0.048. For the same compound, the “fraction of imaged embryos annotated as normal kidney” value (“fraction of imaged embryos annotated” below) in experiment [3] worked out at 0.833. Further, the “pronephric angle neck segment” value in experiment [4] was 1.008 ± 0.0084.
In the case of `CC(=O)OCC(CCn1cnc2cnc(N)nc21)COC(C)=O` [Famciclovir], in experiment [1], the glomerular separation was found to be 0.793 ± 0.23. In experiment [2], this compound yielded a glomerular width of 1.06 ± 0.048. Besides, the “fraction of imaged embryos annotated” value in experiment [3] worked out at 1. Moreover, the “pronephric angle neck segment” value in experiment [4] was determined as 0.9775 ± 0.004.
In experiment [1], `N=C(N)NS(=O)(=O)c1ccc(N)cc1` [Sulfaguanidine] gave a glomerular separation of 1.04 ± 0.35. In experiment [2], this compound displayed a glomerular width of 0.979 ± 0.034. Also, in experiment [3], the “fraction of imaged embryos annotated” value worked out at 0.833. In experiment [4], the “pronephric angle neck segment” value amounted to 1.02 ± 0.036.
The like results for `CS(=O)(=O)c1ccc([C@@H](O)[C@@H](CF)NC(=O)C(Cl)Cl)cc1` [Florfenicol] were, in that order, 1.03 ± 0.47, 1.01 ± 0.083, 1 and 1.01 ± 0.034.
Consider `CN(C)CCN(Cc1ccccc1)c1ccccn1` [Tripelennamine hydrochloride], for which the glomerular separation in experiment [1] was found to be 0.843 ± 0.37. Moreover, the glomerular width in experiment [2] was determined as 0.982 ± 0.054. The “fraction of imaged embryos annotated” value in experiment [3] was 1. In experiment [4], the “pronephric angle neck segment” value was 1.1 ± 0.083.
For the compound `O=C(NCCN1CCOCC1)c1ccc(Cl)cc1` [Moclobemide], in experiment [1], the glomerular separation came to 0.89 ± 0.26. In experiment [2], this compound gave a glomerular width of 1.01 ± 0.088. The “fraction of imaged embryos annotated” value in experiment [3] was found to be 0.833. Further, the “pronephric angle neck segment” value in experiment [4] was found to be 0.969 ± 0.011.
Consider `CC(=O)O[C@]1(C(C)=O)CC[C@H]2[C@@H]3C=C(C)C4=CC(=O)CC[C@]4(C)[C@H]3CC[C@@]21C` [Megestrol acetate], for which the glomerular separation in experiment [1] came out at 1.27 ± 0.82. The same compound gave a glomerular width in experiment [2] of 0.864 ± 0.029. In experiment [3], the “fraction of imaged embryos annotated” value came to 0.917. Besides, the “pronephric angle neck segment” value in experiment [4] came to 0.9907 ± 0.0078.
The like results for `CCC(NC(C)C)C(O)c1ccc(O)c(O)c1` (stereo not given) [Isoetharine mesylate salt] were, in that order, 1.01 ± 0.56, 1.074 ± 0.0074, 0.75 and 1.01 ± 0.032.
In experiment [1], `O=C1c2c(O)ccc(O)c2C(=O)c2c(NCCNCCO)ccc(NCCNCCO)c21` [Mitoxantrone dihydrochloride] showed a glomerular separation of 1.13 ± 0.46. The glomerular width in experiment [2] was determined as 1.03 ± 0.063. Also, the “fraction of imaged embryos annotated” value in experiment [3] stood at 0.667. In addition, the “pronephric angle neck segment” value in experiment [4] amounted to 1.07 ± 0.1.
With `CS(=O)(=O)Nc1ccc([N+](=O)[O-])cc1Oc1ccccc1` [Nimesulide], the glomerular separation in experiment [1] amounted to 3.39 ± 1.9. The same compound had a glomerular width in experiment [2] of 0.837 ± 0.056. Further, in experiment [3], the “fraction of imaged embryos annotated” value was 0. Moreover, in experiment [4], the “pronephric angle neck segment” value was determined as 1.38 ± 0.071.
Compound `CCCc1cc(C(N)=S)ccn1` [Prothionamide] had a glomerular separation in experiment [1] of 0.957 ± 0.36. Besides, in experiment [2], the glomerular width worked out at 0.9746 ± 0.0041. Besides, the “fraction of imaged embryos annotated” value in experiment [3] worked out at 0.917. For the same compound, in experiment [4], the “pronephric angle neck segment” value amounted to 1.007 ± 0.0083.
Take `O=C(CCNNC(=O)c1ccncc1)NCc1ccccc1` [Nialamide]: the glomerular separation in experiment [1] stood at 1.06 ± 0.4. In experiment [2], this compound registered a glomerular width of 0.97 ± 0.056. In experiment [3], the “fraction of imaged embryos annotated” value amounted to 0.583. Also, in experiment [4], the “pronephric angle neck segment” value worked out at 0.99 ± 0.061.
In turn, `Cc1ccccc1OCC(O)CO` (stereo not given) [Mephenesin] came in with a glomerular separation in experiment [1] of 1.06 ± 0.57. The same compound displayed a glomerular width in experiment [2] of 1.01 ± 0.012. Moreover, in experiment [3], the “fraction of imaged embryos annotated” value was determined as 0.917. For the same compound, in experiment [4], the “pronephric angle neck segment” value turned out to be 0.993 ± 0.033.
For the compound `CNCCCN1c2ccccc2CCc2ccccc21` [Desipramine hydrochloride], in experiment [1], the glomerular separation turned out to be 0.966 ± 0.26. The glomerular width in experiment [2] was 0.996 ± 0.032. In addition, in experiment [3], the “fraction of imaged embryos annotated” value was found to be 0.833. In addition, the “pronephric angle neck segment” value in experiment [4] came to 1 ± 0.047.
The like results for `CCCCc1oc2ccccc2c1C(=O)c1cc(I)c(OCCN(CC)CC)c(I)c1` [Amiodarone hydrochloride] were, in that order, 2 ± 1.1, 0.862 ± 0.021, 0.4 and 1.14 ± 0.13.
Turning to `CC(C(=O)O)c1ccc(N2Cc3ccccc3C2=O)cc1` (stereo not given) [Indoprofen], the glomerular separation in experiment [1] amounted to 2.27 ± 0.52. In addition, the glomerular width in experiment [2] turned out to be 0.658 ± 0.069. Moreover, the “fraction of imaged embryos annotated” value in experiment [3] was determined as 0.2. Moreover, in experiment [4], the “pronephric angle neck segment” value was 1.3 ± 0.1.
In turn, `CC(=O)Nc1c(I)c(NC(C)=O)c(I)c(C(=O)O)c1I` [Diatrizoic acid dihydrate] came in with a glomerular separation in experiment [1] of 1.34 ± 0.56. In experiment [2], this compound yielded a glomerular width of 1.03 ± 0.016. For the same compound, in experiment [3], the “fraction of imaged embryos annotated” value was 0.583. The “pronephric angle neck segment” value in experiment [4] was 1.05 ± 0.033.
With `Nc1ncn(C2OC(CO)C(O)C2O)c(=O)n1` (stereo not given) [Azacytidine-5], in experiment [1], the glomerular separation turned out to be 0.981 ± 0.4. Also, the glomerular width in experiment [2] is 0.979 ± 0.017. Moreover, the “fraction of imaged embryos annotated” value in experiment [3] worked out at 1. The “pronephric angle neck segment” value in experiment [4] amounted to 1.02 ± 0.031.
The like results for `CC(=O)c1ccc(S(=O)(=O)NC(=O)NC2CCCCC2)cc1` [Acetohexamide] were, in that order, 0.839 ± 0.25, 1.05 ± 0.023, 0.833 and 0.9767 ± 0.0092.
The compound `Cc1c(N)c(=O)n(-c2ccccc2)n1C` [Ampyrone] came in with a glomerular separation in experiment [1] of 0.975 ± 0.3. For the same compound, the glomerular width in experiment [2] was found to be 1.01 ± 0.031. Also, in experiment [3], the “fraction of imaged embryos annotated” value was determined as 0.917. Also, the “pronephric angle neck segment” value in experiment [4] was found to be 0.97 ± 0.0034.
With `Nc1cc(-c2ccncc2)c[nH]c1=O` [Amrinone], the glomerular separation in experiment [1] was 0.609 ± 0.23. The glomerular width in experiment [2] was 1.01 ± 0.036. Moreover, in experiment [3], the “fraction of imaged embryos annotated” value was found to be 0.917. Further, in experiment [4], the “pronephric angle neck segment” value came out at 0.969 ± 0.014.
Compound `NC[C@@H]1O[C@H](O[C@H]2[C@@H](O)[C@H](O[C@@H]3[C@@H](O)[C@H](N)C[C@H](N)[C@H]3O[C@H]3O[C@H](CO)[C@@H](O)[C@H](O)[C@H]3N)O[C@@H]2CO)[C@H](N)[C@@H](O)[C@@H]1O` [Paromomycin sulfate] yielded a glomerular separation in experiment [1] of 0.691 ± 0.18. For the same compound, the glomerular width in experiment [2] came to 1.07 ± 0.0023. For the same compound, the “fraction of imaged embryos annotated” value in experiment [3] turned out to be 0.75. In experiment [4], the “pronephric angle neck segment” value was determined as 0.99 ± 0.051.
The like results for `Nc1nc(=O)c2nc(CNc3ccc(C(=O)N[C@@H](CCC(=O)O)C(=O)O)cc3)cnc2[nH]1` [Folic acid] were, in that order, 0.808 ± 0.29, 0.941 ± 0.044, 0.636 and 1.04 ± 0.014.
The matching figures for `CC(C)(C)NC(=O)[C@@H]1C[C@@H]2CCCC[C@@H]2CN1C[C@@H](O)[C@H](Cc1ccccc1)NC(=O)[C@H](CC(N)=O)NC(=O)c1ccc2ccccc2n1` [Saquinavir mesylate]: 1.08 ± 0.35, 1.04 ± 0.085, 0.909 and 0.977 ± 0.016.
The like results for `CCN(CCCc1ccccc1)CCCc1ccccc1` [Alverine citrate salt] were, in that order, 0.843 ± 0.21, 1.02 ± 0.044, 0.75 and 0.942 ± 0.035.
In experiment [1], `O=c1n(CCCN2CCN(c3cccc(Cl)c3)CC2)nc2ccccn12` [Trazodone hydrochloride] showed a glomerular separation of 1.2 ± 0.34. Besides, the glomerular width in experiment [2] worked out at 0.97 ± 0.015. For the same compound, the “fraction of imaged embryos annotated” value in experiment [3] worked out at 1. For the same compound, in experiment [4], the “pronephric angle neck segment” value was found to be 0.997 ± 0.0034.
The like results for `Nc1nc(F)nc2c1ncn2[C@@H]1O[C@H](CO)[C@@H](O)[C@@H]1O` [Fludarabine] were, in that order, 0.97 ± 0.29, 0.997 ± 0.061, 1 and 0.975 ± 0.025.
In experiment [1], `CCN(CCO)CCCC(C)Nc1ccnc2cc(Cl)ccc12` (stereo not given) [Hydroxychloroquine sulfate] came in with a glomerular separation of 1.03 ± 0.49. In addition, the glomerular width in experiment [2] amounted to 1.038 ± 0.0043. In addition, in experiment [3], the “fraction of imaged embryos annotated” value was found to be 0.833. Moreover, the “pronephric angle neck segment” value in experiment [4] came to 0.935 ± 0.055.
Take `CCCCOc1ccc(OCCCN2CCOCC2)cc1` [Pramoxine hydrochloride]: the glomerular separation in experiment [1] stood at 0.962 ± 0.26. In addition, the glomerular width in experiment [2] turned out to be 0.951 ± 0.025. In addition, in experiment [3], the “fraction of imaged embryos annotated” value was found to be 0.917. Moreover, in experiment [4], the “pronephric angle neck segment” value is 0.993 ± 0.033.
The matching figures for `Nc1nc(NC2CC2)c2ncn([C@H]3C=C[C@@H](CO)C3)c2n1` [Abacavir Sulfate]: 0.958 ± 0.35, 1.05 ± 0.052, 0.9 and 1.04 ± 0.034.
